D2 PAM-1 = potentiates the human D2 dopamine receptor allosterically | AID 624464 | hit rate 0.23% among 360,000 | potentiation, % (test concentration not listed) | DiscoveRx D2 beta-arrestin cells, luminescence, 90 min; 100% = 57 uM dopamine signal; in the data active = potentiation above about 50%; inconclusive = mostly about 30% to 49%
Target sequence (P14416 whole entry, looked up): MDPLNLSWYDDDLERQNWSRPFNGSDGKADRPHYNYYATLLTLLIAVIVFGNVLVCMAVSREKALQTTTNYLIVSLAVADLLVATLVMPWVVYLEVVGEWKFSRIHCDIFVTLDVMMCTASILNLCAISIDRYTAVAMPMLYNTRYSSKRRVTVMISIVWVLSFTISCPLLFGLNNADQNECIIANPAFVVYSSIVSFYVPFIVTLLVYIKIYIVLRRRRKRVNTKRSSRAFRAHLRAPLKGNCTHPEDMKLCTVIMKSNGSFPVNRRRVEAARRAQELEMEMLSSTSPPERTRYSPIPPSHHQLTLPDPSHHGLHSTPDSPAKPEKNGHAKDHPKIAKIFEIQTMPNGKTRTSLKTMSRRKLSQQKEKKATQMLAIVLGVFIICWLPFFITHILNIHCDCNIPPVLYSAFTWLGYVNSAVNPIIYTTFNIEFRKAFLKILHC
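D2 cells co-treated with compound plus 50 nM dopamine (EC20) for 90 min at 37 deg C to detect potentiation. Beta-arrestin recruitment was read as enzyme-fragment luminescence after 1 h at ambient temperature. Full response was set by 57 uM dopamine.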
D2 ag-1 = agonists of human D2 dopamine receptor; HEK293 T-REx D2 cells, calcium flux agonist mode; activation, % at 2 µM; hit rate 0.53% among 340,000; AID 485358;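 active = activation over 3 SD above normal in the single-dose calcium agonist read, cut at about 30% in these data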; note: 0% is about no effect
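Agonism scored from kinetic calcium signal (1 read/sec, 180 s) following compound pin transfer, after a 10 s baseline. Cells: HEK293 Trex line expressing inducible D2 receptor coupled to calcium, dye-loaded after overnight culture at 30 C.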
D2 PAM-2 = positive allosteric modulators of human D2 dopamine receptor; P14416; HEK293 T-REx D2, calcium flux, EC20 dopamine potentiation; potentiation, % at 10 µM; hit rate 0.34% among 340,000;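 active = potentiation over 3 SD above the plate norm, cut at about 30% in these data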; note: 0% is about no effect
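Potentiation of an EC20 dopamine calcium response is measured in a force-coupled, tetracycline-inducible Hek293 Trex D2 line. Compound-only kinetic reads over 180 s flag agonists before dopamine addition.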
D2 ag-2 = activates the human D2 dopamine receptor. P14416. DiscoveRx PathHunter D2 beta-arrestin, luminescence, 90 min; 100% = 57 uM dopamine signal. activation, % (no concentration beside the values). hit rate 0.084% among 360,000; in the data active = activation above about 40%; inconclusive = between about 15% and that limit
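DiscoveRx PathHunter D2 beta-arrestin cells (2,100/well) attached overnight, then compound-stimulated 90 min at 37 C in HBSS/10 mM HEPES/0.1% Tween-20 buffer; beta-galactosidase complementation read by luminescence after 1 h at ambient temperature. Dopamine 57 uM final (EC100) as control.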
D2 antag = antagonizes the human D2 dopamine receptor | inhibition, % at 10 µM | hit rate 2% among 340,000 | P14416 | HEK293 TREx D2 cells, calcium flux, dopamine EC80 | AID 485344; in the data active = inhibition above about 30%; inactive = below that, where a call was filed; note: 0% is about no effect
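Tetracycline-induced HEK293 T-REx cells expressing D2 force-coupled to calcium signalling were dye-loaded, exposed to compound for 180 s, then challenged with an EC80 of dopamine; calcium flux was followed kinetically for a further 180 s.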
Active calls of the source: *; ? = inconclusive; . = no result shown. Rows were chosen to be rich in hits. Some 2.4% of all compounds tested hit in one or more screens of this group.

SMILES	D2 PAM-1	D2 ag-1	D2 PAM-2	D2 ag-2	D2 antag
CCOC(=O)CCNCC1COc2ccccc2O1 (stereo not drawn)	-29	17	-20	-2	1
Cc1ccc(-n2c(N)cc(=O)nc2SCC(=O)N2CCN(c3ccccc3)CC2)cc1C	-20	4	4	-2	-5
O=C(COC(=O)c1ccc(O)cc1)Nc1cc(C(F)(F)F)ccc1Cl	-4	3	-3	6	0
OC1CCCN(c2c3c(nc4cc(-c5cccc(F)c5)nn24)CCCC3)C1 (stereo not drawn)	2	0	0	0	47*
O=C(Cc1noc2ccccc12)NNC(=S)Nc1ccccc1	-10	.	.	-6	.
COC(=O)[C@]1(Cc2ccccc2)N[C@H](CN(C)S(=O)(=O)c2ccc(C(C)(C)C)cc2)[C@@H]2C(=O)N(Cc3ccccc3)C(=O)[C@@H]21	-1	.	.	-2	.
CCc1ccccc1NC(=O)c1cnc(N2CCCCC2)c2ccccc12	.	0	2	.	.
C=CCc1cc(Cl)ccc1OCCN(C)C	-14	1	-15	-1	53*
O=C(N/N=C/c1cccc([N+](=O)[O-])c1)c1cc2ccccc2o1	-27	-1	-20	-5	33*
N#Cc1ccc(CSc2ccc(S(=O)(=O)N3CCCC3)cn2)cc1	-1	-1	0	-5	30*
O=[N+]([O-])c1ccc(S(=O)(=O)c2ccccc2)nc1	-65	0	1	48*	-8
COc1ccc(CNc2nc(NCc3ccc(OC)cc3)n(C(=O)c3ccncc3)n2)cc1	-10	1	8	-2	3
CCOC(=O)N(O)c1ccc(C=Cc2ccccc2)cc1	3	.	.	6	.
CCOc1ccccc1N1CCN(S(=O)(=O)c2ccc(C3CCCCC3)cc2)CC1	.	1	-12	.	.
CC1CCN(CCn2c(=S)[nH]c3ccccc3c2=O)CC1	-25	0	-12	5	31*
Cc1cc(=O)c2c(o1)C(=O)c1occc1C2=O	52*	.	.	?	.
COc1ccccc1NC(=O)C1CCN(S(C)(=O)=O)CC1	-2	.	.	-5	.
COC(=O)c1c(NC(=O)CN2CCC3(O)CCCCC3C2c2ccc(OC)cc2OC)sc(C)c1C (stereo not drawn)	-23	-1	3	-2	-1
CCc1nnc2c(N3CCN(c4cccc(C)c4)C(C)C3)nc3ccccc3n12 (stereo not drawn)	.	0	1	.	.
CCCOc1ccc(NC(=O)CC2C(=O)N(c3ccccc3)C(=O)N2Cc2ccc(F)cc2)cc1 (stereo not drawn)	.	1	-3	.	.
O=C(CN1CCOCC1)N1CCN(c2ccc([N+](=O)[O-])cc2)CC1	-10	0	-14	-6	83*
Cc1cc(NS(=O)(=O)c2c(C)[nH]c(=O)[nH]c2=O)ccc1Br	-8	0	-8	-4	41*
Cc1ccc(NC(=O)COc2ccccc2)c(NC(=O)c2ccccc2C)c1	-6	.	.	-3	.
O=C(NCCN1CCOCC1)c1cccc(Br)c1	-6	.	.	2	.
COc1ccccc1-c1cc(C(=O)NCc2ccc(F)cc2)no1	-23	1	-13	-2	74*
SMILES	D2 PAM-1	D2 ag-1	D2 PAM-2	D2 ag-2	D2 antag
Cc1ccccc1OCc1nc2ccc(S(=O)(=O)N3CCOCC3)cc2[nH]1	0	0	0	-5	10
COc1ccc(CNC(=O)c2ccc(-c3nc(CSc4ccc(C)cc4)c(C)o3)cc2)c(OC)c1	.	.	-5	.	.
CC(=O)Nc1ccc(OC(=O)c2ccc(Cl)cc2)cc1	-14	0	-2	1	33*
COc1ccc(CCNC(=O)[C@H](C)NC(=O)N2CCn3c2nc2ccccc23)cc1OC	-9	0	-4	-4	37*
Cc1ccc(Nc2nnc(SC(C)C(=O)NCC3CCCO3)s2)cc1C (stereo not drawn)	-17	-1	-10	0	-14
O=C(c1cccc(Br)c1)N1CCN(C(=O)N2CCOCC2)CC1	-22	1	-5	-2	19
COC(=O)CN1C(c2ccc(Cl)cc2)=Nc2ccc(Cl)cc2C1c1ccccc1 (stereo not drawn)	-31	2	-16	0	49*
COCCCN1CCN(C2Cc3ccccc3Sc3ccc(Cl)cc32)CC1 (stereo not drawn)	-42	1	-28	-3	107*
CC(C)(C)OC(=O)N[C@@H](Cc1ccccc1)C(=O)N1CCC(C(=O)N[C@@H](Cc2c[nH]c3ccccc23)C(=O)O)CC1	-7	-1	-5	-5	4
Clc1ccccc1OCCN1CCCCC1	-37	1	-33	-4	44*
CCOc1cc(-c2c(C)c(C)nc(N)c2C#N)ccc1O	9	13	-23	?	8
Cc1ccccc1CC(=O)NC1CCN(Cc2ccccc2)CC1	-24	0	-37	-1	56*
C=CCNC(=O)c1onc(CSc2ccccc2)c1C(=O)O	0	1	-5	1	32*
O=C(CCNS(=O)(=O)c1cccc2nonc12)NC1CCCCC1	-6	0	-5	-1	31*
Cc1ccsc1C(C(=O)NCc1ccccc1)N(C(=O)c1csnn1)c1ccccc1 (stereo not drawn)	-3	-1	-6	-1	33*
CC(C)C[C@H]1CNC(=O)C(=O)N1C[C@H]1CCCN1C[C@H](CC(C)C)N1C[C@H](Cc2ccccc2)N(CCc2ccccc2)C(=O)C1=O	-2	.	.	-4	.
O=C(NCCN1CCOCC1)C12CC3CC(C1)CC(c1ccccc1)(C3)C2	-10	0	1	1	38*
Cn1cc(-c2cc3n(n2)CCC(=O)N3CCCC(=O)NCc2ccc(Cl)cc2)c2ccccc21	.	.	14	.	.
COc1ccc(OCc2cc(C(=O)N3CCC(OC)CC3)no2)c2ccccc12	53*	0	4	7	10
CC(C)Oc1ccc(C(=O)NC2CCN(Cc3ccccc3)CC2)cc1	-26	0	-23	-3	-12
N/C(=N\OC(=O)c1cccc(F)c1)c1ccccc1	57*	0	5	?	-2
CCc1cccc(C)c1NC(=O)c1ccc(CN2CCc3ccccc3C2)cc1	-35	-1	-27	-2	55*
CC[C@@]12C(=O)N(c3cccc(Br)c3)C(=O)N1[C@H](c1ccc(Br)cc1)[C@@H]1C(=O)N(C(C)(C)C)C(=O)[C@@H]12	-7	1	-5	-4	32*
O=c1cc(CSc2ncn[nH]2)[nH]c2c(Cl)cccc12	.	-1	11	.	.
CCC(=O)c1ccccc1OCCCN1CCC(Cc2ccccc2)CC1	-11	0	-34	1	97*
O=C(CCn1nc(-c2ccc(Cl)cc2)ccc1=O)N1CCN(c2ccc(F)cc2)CC1	9	-1	20	1	5
Cc1ccc(N(C(=O)c2snc(C(N)=O)c2N)C(C(=O)NCC2CCCO2)c2ccc(C)o2)c(C)c1 (stereo not drawn)	-3	-2	2	-2	-8
COc1cccc(CC(=O)Nc2ccccc2C(=O)N2CCOCC2)c1	-6	0	0	0	-4

Compound activity (PubChem)
